According to PubChem BioAssay:
Activity calls are given as the source filed them.

Legend:
[1] = small molecules captured by biotinylated probe aFSTL3 – biochemical, small-molecule microarray, fluorescence 635/667, stem cell growth factor project, primary screen (AID 1064); conditions: higher = more signal;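 note: measures binding of the biotinylated anti-FSTL3 antibody to printed compounds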
[2] = binders from COS7 lysate, DM2A8 probe, primary screen, torsin A project, cell lysate, small-molecule microarray, fluorescence 635/667 (AID 1065); conditions: higher = more signal, COS7 lysate expressing mutant human TOR1A
[3] = small molecules captured by biotinylated probe aFGF2 – biochemical, small-molecule microarray, fluorescence 635/667, stem cell growth factor project, primary screen (AID 1067); conditions: higher = more signal;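 note: measures binding of biotinylated aFGF2 protein to printed compounds on slides; z-score merges feature fluorescence and signal-to-noise across triplicate slides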
[4] = small molecules captured by biotinylated probe aFGF10 – biochemical, small-molecule microarray, fluorescence 635/667, stem cell growth factor project, primary screen (AID 1071); conditions: higher = more signal;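 note: score merges 667 nm spot intensity and signal to noise from triplicate slides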
[5] = target: Neurogenic locus notch homolog protein 2 (Homo sapiens) (UniProt Q04721); test: small molecules binding Notch2 protein – biochemical, small-molecule microarray, 635 nm fluorescence, stem cell growth factors, primary screen (AID 1073); conditions: higher = more signal
[6] = target: Pro-neuregulin-1, membrane-bound isoform (Homo sapiens) (UniProt Q02297); test: small molecules binding neuregulin-1 protein – biochemical, small-molecule microarray, fluorescence 635/667, psychiatric disease protein project, primary screen (AID 1075); conditions: NRG1 binding, 635 nm fluorescence, higher = more signal;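 note: score combines 667 nm spot fluorescence with signal to noise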
Chain of Pro-neuregulin-1, membrane-bound isoform (Homo sapiens) (Q02297 whole entry, looked up, the tested form may be a part, canonical isoform): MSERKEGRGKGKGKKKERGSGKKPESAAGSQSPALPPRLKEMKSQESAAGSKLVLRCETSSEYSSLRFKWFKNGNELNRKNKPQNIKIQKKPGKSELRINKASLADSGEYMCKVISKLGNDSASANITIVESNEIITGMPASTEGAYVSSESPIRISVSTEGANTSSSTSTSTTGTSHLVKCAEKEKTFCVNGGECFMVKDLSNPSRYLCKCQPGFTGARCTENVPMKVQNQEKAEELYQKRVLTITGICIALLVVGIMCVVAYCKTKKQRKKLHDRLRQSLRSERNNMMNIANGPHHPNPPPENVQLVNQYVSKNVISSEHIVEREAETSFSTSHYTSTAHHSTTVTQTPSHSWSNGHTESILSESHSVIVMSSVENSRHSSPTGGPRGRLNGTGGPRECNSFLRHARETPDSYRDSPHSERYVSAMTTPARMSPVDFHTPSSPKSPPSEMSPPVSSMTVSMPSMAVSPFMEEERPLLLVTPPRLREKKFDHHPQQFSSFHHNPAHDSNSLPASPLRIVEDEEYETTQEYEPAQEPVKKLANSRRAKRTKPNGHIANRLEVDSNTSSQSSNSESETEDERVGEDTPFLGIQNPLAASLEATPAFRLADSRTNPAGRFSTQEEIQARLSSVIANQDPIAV

[7] = system: Neuregulin-1 EGF-like domain; test: small molecules binding NRG1 EGF domain – biochemical, small-molecule microarray, 635 nm fluorescence, primary screen (AID 1081); conditions: higher = more signal;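 note: binding of the protein to compounds printed on small-molecule microarray slides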
[8] = FRG1 expression reporter modulators in myotubes – cell-based, C2C12 myotubes, firefly/Renilla luciferase, luminescence, FRG1 inhibition for FSHD, primary screen (AID 1084); conditions: FRG1 promoter luciferase, higher = more signal, called active from +8 up or from −8 down
[9] = small molecules captured by biotinylated probe aFST – biochemical, small-molecule microarray, fluorescence 635/667, stem cell growth factor project, primary screen (AID 1086); conditions: higher = more signal;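 note: score merges 667 nm fluorescence with signal-to-noise of each printed compound spot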
[10] = binders of probe aHhip on microarray, primary screen, stem cell growth factor project, biochemical, small-molecule microarray, fluorescence 635/667 (AID 1087); conditions: higher = more signal;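 note: score merges spot fluorescence at 667nm with spot signal to noise ratio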
[11] = system: PRMT1 (protein arginine N-methyltransferase 1); test: small molecules binding arginine methyltransferase PRMT1 – biochemical, small-molecule microarray, 635 nm fluorescence, primary screen (AID 1088); conditions: higher = more signal;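 note: binding of Prmt1 protein to compounds spotted on small-molecule microarray slides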
[12] = growth effects on S. cerevisiae YJM789 – YJM789 clinical isolate, OD600, 24 h, basal, primary screen (AID 1089); conditions: higher = more signal, called active from +8 up or from −8 down;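 note: growth of clinical yeast isolate S. cerevisiae YJM 789 seeded 1000 cells per well; test concentration not given here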
[13] = S. pombe growth modifiers, basal conditions – strain 972, OD600, 24 h, no modulator, primary screen (AID 1090);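 note: basal condition with compound alone and no growth modifier present; test concentration not given here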; conditions: S. pombe 972 growth, higher = more signal, called active from +8 up or from −8 down
[14] = budding yeast growth modifiers under rapamycin – strain BY4716, OD600, 96 h, primary screen (AID 1091); note: test concentration not given here; conditions: S. cerevisiae BY4716 + rapamycin, higher = more signal, called active from +8 up or from −8 down
[15] = target: Torsin-1A-interacting protein 2 (Homo sapiens) (UniProt Q8NFQ8); test: small molecules binding lysate-expressed LULL1 – cell lysate, human LULL1 lysate, 635/667 nm fluorescence, primary screen (AID 1092); conditions: small-molecule microarray, hLULL1 lysate binding, 635 nm fluorescence; higher = more signal;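 note: probe is lysate of COS7 cells overexpressing human LULL1; score merges per-feature 667 nm fluorescence with signal-to-noise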
Chain of Torsin-1A-interacting protein 2 (Homo sapiens) (Q8NFQ8 whole entry, looked up): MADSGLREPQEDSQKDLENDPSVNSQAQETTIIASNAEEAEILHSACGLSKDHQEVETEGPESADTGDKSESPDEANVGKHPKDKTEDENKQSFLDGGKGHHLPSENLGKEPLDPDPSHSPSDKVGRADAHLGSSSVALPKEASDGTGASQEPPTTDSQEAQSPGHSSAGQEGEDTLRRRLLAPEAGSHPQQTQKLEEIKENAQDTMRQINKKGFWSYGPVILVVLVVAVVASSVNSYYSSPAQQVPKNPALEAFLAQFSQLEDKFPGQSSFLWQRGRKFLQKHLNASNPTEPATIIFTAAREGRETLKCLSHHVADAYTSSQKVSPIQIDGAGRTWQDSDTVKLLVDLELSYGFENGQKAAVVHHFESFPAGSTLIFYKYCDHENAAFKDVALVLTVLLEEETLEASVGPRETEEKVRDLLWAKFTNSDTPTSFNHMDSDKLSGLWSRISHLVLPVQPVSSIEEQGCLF

[16] = optical density change of DRC41 E. coli – strain DRC41, OD650, 24 h, E. coli filamentation project, primary screen (AID 1093);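 note: MC1000 strain lacking acrAB efflux and sulA so SOS filamentation is blocked; test concentration not given here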; conditions: E. coli DRC41 growth, higher = more signal, called active from +8 up or from −8 down
[17] = probe aLefty2 binding to arrayed compounds – biochemical, biotinylated probe, 635/667 nm fluorescence, primary screen (AID 1094); conditions: small-molecule microarray, higher = more signal;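 note: score merges spot fluorescence near 667 nm with spot signal-to-noise ratio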
[18] = system: Noggin (protein binding on small-molecule microarray); test: small molecules binding Noggin protein – biochemical, 635/667 nm fluorescence, primary screen (AID 1095); conditions: 635 nm fluorescence, higher = more signal;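 note: score merges 667 nm feature fluorescence with signal to noise over triplicate slides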
[19] = target: Neurogenic locus notch homolog protein 3 (Homo sapiens) (UniProt Q9UM47); test: small molecules binding NOTCH3 protein – biochemical, 635/667 nm fluorescence, primary screen (AID 1096); conditions: small-molecule microarray, 635 nm fluorescence, higher = more signal
Chain of Neurogenic locus notch homolog protein 3 (Homo sapiens) (Q9UM47 whole entry, looked up): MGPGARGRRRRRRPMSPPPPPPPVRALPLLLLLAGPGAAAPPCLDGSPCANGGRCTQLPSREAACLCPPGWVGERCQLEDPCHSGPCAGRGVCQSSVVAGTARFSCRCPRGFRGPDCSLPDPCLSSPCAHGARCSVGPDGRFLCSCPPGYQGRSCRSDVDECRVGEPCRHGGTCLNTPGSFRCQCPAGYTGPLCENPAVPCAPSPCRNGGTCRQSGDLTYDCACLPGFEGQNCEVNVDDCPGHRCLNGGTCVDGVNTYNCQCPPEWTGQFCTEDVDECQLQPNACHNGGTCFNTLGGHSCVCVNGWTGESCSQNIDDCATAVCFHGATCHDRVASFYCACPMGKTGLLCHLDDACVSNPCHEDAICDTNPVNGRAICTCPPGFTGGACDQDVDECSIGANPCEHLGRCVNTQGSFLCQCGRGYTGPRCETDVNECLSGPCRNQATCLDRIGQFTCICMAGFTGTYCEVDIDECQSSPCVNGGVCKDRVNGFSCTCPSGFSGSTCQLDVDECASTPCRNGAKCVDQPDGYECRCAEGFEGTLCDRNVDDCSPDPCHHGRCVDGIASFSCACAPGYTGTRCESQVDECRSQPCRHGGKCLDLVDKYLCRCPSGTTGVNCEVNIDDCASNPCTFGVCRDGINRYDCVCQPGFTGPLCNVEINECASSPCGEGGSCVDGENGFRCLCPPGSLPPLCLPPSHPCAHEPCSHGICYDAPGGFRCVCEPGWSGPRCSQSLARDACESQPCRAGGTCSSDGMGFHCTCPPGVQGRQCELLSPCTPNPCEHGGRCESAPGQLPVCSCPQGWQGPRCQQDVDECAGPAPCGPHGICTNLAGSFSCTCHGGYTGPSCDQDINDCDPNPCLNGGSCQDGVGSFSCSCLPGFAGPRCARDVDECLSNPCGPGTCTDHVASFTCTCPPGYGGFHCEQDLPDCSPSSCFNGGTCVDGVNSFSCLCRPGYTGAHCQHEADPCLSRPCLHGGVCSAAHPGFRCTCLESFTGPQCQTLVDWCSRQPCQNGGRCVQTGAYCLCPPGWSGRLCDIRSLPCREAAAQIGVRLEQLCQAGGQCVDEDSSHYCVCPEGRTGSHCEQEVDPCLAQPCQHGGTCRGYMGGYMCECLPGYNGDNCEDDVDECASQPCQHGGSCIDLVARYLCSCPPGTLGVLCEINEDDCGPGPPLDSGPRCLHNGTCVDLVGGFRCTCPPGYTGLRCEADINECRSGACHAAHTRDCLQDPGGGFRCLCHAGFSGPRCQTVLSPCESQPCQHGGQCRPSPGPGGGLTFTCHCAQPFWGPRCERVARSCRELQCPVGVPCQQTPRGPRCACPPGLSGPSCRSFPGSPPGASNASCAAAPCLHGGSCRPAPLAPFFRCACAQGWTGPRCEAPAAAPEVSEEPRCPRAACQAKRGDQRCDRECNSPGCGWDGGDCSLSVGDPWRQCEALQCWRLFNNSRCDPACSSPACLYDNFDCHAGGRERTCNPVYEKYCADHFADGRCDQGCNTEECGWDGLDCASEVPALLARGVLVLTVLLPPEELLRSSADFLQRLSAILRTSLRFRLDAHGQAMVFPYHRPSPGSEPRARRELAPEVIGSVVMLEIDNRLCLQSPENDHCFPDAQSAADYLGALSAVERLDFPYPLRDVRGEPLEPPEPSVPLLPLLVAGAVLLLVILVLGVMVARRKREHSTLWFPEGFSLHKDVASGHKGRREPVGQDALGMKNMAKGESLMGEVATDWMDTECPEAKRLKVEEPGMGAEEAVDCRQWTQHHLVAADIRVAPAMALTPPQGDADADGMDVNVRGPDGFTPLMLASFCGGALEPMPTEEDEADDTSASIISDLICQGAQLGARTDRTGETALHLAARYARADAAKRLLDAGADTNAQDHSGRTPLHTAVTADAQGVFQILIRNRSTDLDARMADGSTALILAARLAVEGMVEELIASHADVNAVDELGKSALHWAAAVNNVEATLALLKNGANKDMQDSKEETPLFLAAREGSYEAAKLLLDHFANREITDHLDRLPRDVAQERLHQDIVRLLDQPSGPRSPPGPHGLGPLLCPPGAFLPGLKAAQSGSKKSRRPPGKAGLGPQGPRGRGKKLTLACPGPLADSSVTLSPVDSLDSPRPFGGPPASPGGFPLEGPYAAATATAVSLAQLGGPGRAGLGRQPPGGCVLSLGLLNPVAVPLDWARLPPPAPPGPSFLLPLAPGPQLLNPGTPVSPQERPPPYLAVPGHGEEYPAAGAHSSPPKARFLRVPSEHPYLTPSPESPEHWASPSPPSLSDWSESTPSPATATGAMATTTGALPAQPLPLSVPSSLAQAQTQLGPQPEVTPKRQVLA

[20] = probe aEGFR binding to arrayed compounds – biochemical, biotinylated probe, 635/667 nm fluorescence, primary screen (AID 1097); conditions: small-molecule microarray, higher = more signal;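 note: probe is a biotinylated anti-EGFR antibody binding compounds printed on slides; score combines fluorescence near 667 nm and signal to noise of each spot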

COc1ccc([Si](C)(C)[C@H]2[C@H](CCn3cc([C@H](O)c4ccccc4)nn3)O[C@@]3(C(=O)N(Cc4cccc(N5CCOC5=O)c4)c4ccccc43)[C@@H]2C)cc1
composite z-score [1]: -0.218 | composite z-score [2]: 0.071 | composite z-score [3]: -0.003 | composite z-score [4]: 0.29 | composite z-score [5]: 0.401 | composite z-score [6]: 0.209 | composite z-score [7]: 1.04 | z-score [8]: -0.955 (inactive) | composite z-score [9]: -0.0127 | composite z-score [10]: 0.155 | composite z-score [11]: 0.961 | z-score [12]: -0.0578 (inactive) | z-score [13]: 0.947 (inactive) | z-score [14]: 1.95 (inactive) | composite z-score [15]: 0.872 | z-score [16]: -0.565 (inactive) | composite z-score [17]: 0.0342 | composite z-score [18]: 0.827 | composite z-score [19]: 1.04 | composite z-score [20]: 0.117

CN(C)CCCNC(=O)[C@@]1(C)c2ccccc2C(=O)N(Cc2cc(F)cc(C(F)(F)F)c2)[C@H]1c1ccc(CO)cc1
composite z-score [1]: -0.0117 | composite z-score [2]: -0.224 | composite z-score [3]: -0.144 | composite z-score [4]: -0.681 | composite z-score [5]: -1.23 | composite z-score [6]: 1.05 | composite z-score [7]: -0.164 | z-score [8]: -0.712 (inactive) | composite z-score [9]: -0.641 | composite z-score [10]: -0.132 | composite z-score [11]: 0.936 | z-score [12]: -1.46 (inactive) | z-score [13]: -2.05 (inactive) | z-score [14]: -2.02 (inactive) | composite z-score [15]: 3.12 | z-score [16]: 0.0544 (inactive) | composite z-score [17]: -0.203 | composite z-score [18]: -0.986 | composite z-score [19]: -0.604 | composite z-score [20]: -0.237

COCCn1c(C(=O)N2CCCC2)cc2c1C[C@H]1CN(C(=O)c3ccccc3)[C@@](Cc3ccc(F)cc3)(C(=O)OC)[C@@H]21
composite z-score [1]: 0.123 | composite z-score [2]: 0.214 | composite z-score [3]: 0.24 | composite z-score [4]: 0.252 | composite z-score [5]: 1.41 | composite z-score [6]: 1.81 | composite z-score [7]: 0.997 | z-score [8]: 2.89 (inactive) | composite z-score [9]: 0.77 | composite z-score [10]: 0.0078 | composite z-score [11]: 1.12 | z-score [12]: -0.339 (inactive) | z-score [13]: 0.0582 (inactive) | z-score [14]: -0.0799 (inactive) | composite z-score [15]: 3.84 | z-score [16]: -0.191 (inactive) | composite z-score [17]: 0.166 | composite z-score [18]: 0.126 | composite z-score [19]: 0.583 | composite z-score [20]: 0.0843

C=CCC(OC(C)=O)[C@@H]1[C@@H](N(Cc2ccc(-c3cccc(C(F)(F)F)c3)o2)C(=O)c2ccc(-c3ccccc3)cc2)c2cc(OCCCO)ccc2N1C(=O)c1ccc(-c2ccccc2)cc1 (stereo not given in full)
composite z-score [1]: 0.0961 | composite z-score [2]: -0.233 | composite z-score [3]: -0.0242 | composite z-score [4]: 0.232 | composite z-score [5]: 0.242 | composite z-score [6]: 0.0249 | composite z-score [7]: -0.825 | z-score [8]: -0.245 (inactive) | composite z-score [9]: 0.13 | composite z-score [10]: -0.0994 | composite z-score [11]: -0.432 | z-score [12]: 0.308 (inactive) | z-score [13]: -0.0943 (inactive) | z-score [14]: 0.8 (inactive) | composite z-score [15]: 1.03 | z-score [16]: -0.801 (inactive) | composite z-score [17]: 0.0869 | composite z-score [18]: -0.29 | composite z-score [19]: -0.147 | composite z-score [20]: -0.15

O=C1c2ccccc2[C@](Cc2ccccc2I)(C(=O)NC2CC2)[C@H](c2ccc(CO)cc2)N1C1CCCCC1
composite z-score [1]: -0.0129 | composite z-score [2]: 0.677 | composite z-score [3]: -0.0989 | composite z-score [4]: 0.418 | composite z-score [5]: 1.48 | composite z-score [6]: 1.62 | composite z-score [7]: 1.41 | z-score [8]: -4.4 (inactive) | composite z-score [9]: 1.37 | composite z-score [10]: -0.926 | composite z-score [11]: 1.56 | z-score [12]: 1.13 (inactive) | z-score [13]: 0.525 (inactive) | z-score [14]: 2.36 (inactive) | composite z-score [15]: 2.38 | z-score [16]: 0.257 (inactive) | composite z-score [17]: -0.224 | composite z-score [18]: 0.62 | composite z-score [19]: 1.05 | composite z-score [20]: -0.36

COc1ccc(CCNC(=O)[C@@]2(Sc3ccc(C)cc3)CC(=O)N(C3CCCCC3)[C@@H]2c2ccc(CO)cc2I)cc1
composite z-score [1]: -0.113 | composite z-score [2]: 0.567 | composite z-score [3]: 0.0561 | composite z-score [4]: 0.773 | composite z-score [5]: 1.23 | composite z-score [6]: 1.29 | composite z-score [7]: 1.02 | z-score [8]: -1.57 (inactive) | composite z-score [9]: 0.306 | composite z-score [10]: -0.0237 | composite z-score [11]: 1.42 | z-score [12]: -1.11 (inactive) | z-score [13]: 0.0408 (inactive) | z-score [14]: 0.766 (inactive) | composite z-score [15]: 2.71 | z-score [16]: -0.0209 (inactive) | composite z-score [17]: -0.0823 | composite z-score [18]: 0.53 | composite z-score [19]: 1.1 | composite z-score [20]: 0.0414

CCCCN1CC=CC23O[C@@H]4C=CCOC(=O)[C@@H]4[C@H]2C(=O)N(CCCCCO)[C@@H]3C1=O (stereo not given in full)
composite z-score [1]: 0.219 | composite z-score [2]: -0.726 | composite z-score [3]: -0.187 | composite z-score [4]: -0.32 | composite z-score [5]: -0.661 | composite z-score [6]: 0.967 | composite z-score [7]: 1.34 | z-score [8]: -0.333 (inactive) | composite z-score [9]: -0.603 | composite z-score [10]: -0.21 | composite z-score [11]: -0.0902 | z-score [12]: -0.404 (inactive) | z-score [13]: -0.244 (inactive) | z-score [14]: -0.279 (inactive) | composite z-score [15]: 3.04 | z-score [16]: 1.34 (inactive) | composite z-score [17]: 0.0695 | composite z-score [18]: -0.929 | composite z-score [19]: -0.445 | composite z-score [20]: -0.268

CCN(CC)c1ccc(N2CC=CC34O[C@@H]5/C=C\CCC(C)OC(=O)C5[C@H]3C(=O)N(C(CO)C(C)C)[C@@H]4C2=O)cc1 (stereo not given in full)
composite z-score [1]: 0.165 | composite z-score [2]: -0.892 | composite z-score [3]: -0.0316 | composite z-score [4]: -0.551 | composite z-score [5]: -0.455 | composite z-score [6]: 0.12 | composite z-score [7]: 1.49 | z-score [8]: 0.225 (inactive) | composite z-score [9]: -0.344 | composite z-score [10]: 1.01 | composite z-score [11]: 0.746 | z-score [12]: -1.28 (inactive) | z-score [13]: -0.892 (inactive) | z-score [14]: -0.924 (inactive) | composite z-score [15]: 3.28 | z-score [16]: 0.41 (inactive) | composite z-score [17]: -0.17 | composite z-score [18]: -0.995 | composite z-score [19]: -0.0778 | composite z-score [20]: -0.13

COCCOC(=O)N1C(=O)[C@@]2(c3cc(C#Cc4ccc(OC)cc4)ccc31)[C@H](c1ccc(O)cc1)N1[C@H](c3ccccc3)[C@H](c3ccccc3)OC(=O)[C@H]1[C@@H]2C(=O)NC[C@H](O)c1ccccc1
composite z-score [1]: -0.273 | composite z-score [2]: 0.101 | composite z-score [3]: -0.155 | composite z-score [4]: 0.63 | composite z-score [5]: 1.29 | composite z-score [6]: 1.53 | composite z-score [7]: 1.34 | z-score [8]: 0.1 (inactive) | composite z-score [9]: 0.536 | composite z-score [10]: 0.192 | composite z-score [11]: 1.54 | z-score [12]: 1.5 (inactive) | z-score [13]: 0.217 (inactive) | z-score [14]: 2.82 (inactive) | composite z-score [15]: 2.16 | z-score [16]: 0.873 (inactive) | composite z-score [17]: -0.09 | composite z-score [18]: 1.48 | composite z-score [19]: 1.08 | composite z-score [20]: 0.0209
